Assay outcomes as filed in PubChem BioAssay.
Most compounds without a hit are left out; they make up all but 2.6% or so of the library.
Cruzain inh Det = inhibitors of Trypanosoma cruzi cruzain with detergent | purified cruzain, Z-FR-AMC fluorescence, 0.01% Triton | P25779 | Potency, µM, hits mostly inhibitors | AID 1478 | 200,000 compounds, 0.43% hits; also: nearly all actives have a fitted effect of over 40% in size
Target sequence (P25779 123-467 limits assumed): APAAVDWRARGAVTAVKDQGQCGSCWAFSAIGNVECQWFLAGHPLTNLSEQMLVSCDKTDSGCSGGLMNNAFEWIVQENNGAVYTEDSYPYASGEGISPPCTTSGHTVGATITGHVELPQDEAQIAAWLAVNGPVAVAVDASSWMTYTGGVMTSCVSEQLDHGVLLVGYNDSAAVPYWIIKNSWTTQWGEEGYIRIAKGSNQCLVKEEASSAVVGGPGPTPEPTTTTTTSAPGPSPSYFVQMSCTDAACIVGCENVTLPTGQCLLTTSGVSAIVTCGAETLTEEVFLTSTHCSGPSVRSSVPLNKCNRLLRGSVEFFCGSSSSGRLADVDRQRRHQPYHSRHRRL
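Steps: dispense cruzain (1.5 nM final) in acetate buffer pH 5.5 with DTT and 0.01% Triton X-100; pin-transfer compounds; incubate 15 min RT; add Z-FR-AMC (2 uM final); read fluorescence every 30 s, using the 60 s intensity change.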
Cruzain inh noDet = blocks cruzain activity in detergent-free assay; P25779; purified cruzain, Z-FR-AMC fluorescence, no detergent; Potency, µM, hits mostly inhibitors; 200,000 compounds, 2.3% hits; AID 1476; also: nearly all actives have a fitted effect of over 40% in size
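Purified cruzain at 1.5 nM, pre-incubated 15 min with compound at room temperature in 100 mM sodium acetate pH 5.5, 5 mM DTT, 0.00005% Triton X-100. Reaction started with 2 uM Z-FR-AMC; AMC fluorescence increase over 60 s gives rate.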
Numbers stand for hits; n = inactive; u = inconclusive. Calls follow the shape of the dose curve; as a rule, active = well fitted curve in the direction sought with a large enough effect; inconclusive = small, poorly fitted or top-dose-only effect, or another doubt; inactive = no such curve, though single readings can be large; an effect the other way counts as inactive or inconclusive.

SMILES	Cruzain inh Det	Cruzain inh noDet
CCn1cc(C(=O)NCc2ccccc2Cl)c(=O)c2cc(S(=O)(=O)N3CCCCCC3)ccc21	n	n
Cc1cc(C)nc(Nc2ccc(N3CCCC3)cc2)n1	n	32µM
COc1ccccc1OCCn1c(NC(=O)c2ccccc2Cl)nc2ccccc21	n	20µM
Cc1cc(NC(=O)CSc2nc3ccccc3s2)no1	n	32µM
Cc1ccccc1NS(=O)(=O)c1cc(C(=O)Nc2cccc([N+](=O)[O-])c2)ccc1C	n	n
C[C@H](NC(=O)[C@@H]1C[C@H]1[C@@H](NC(=O)OCc1ccccc1)c1ccccc1)c1ccccc1	n	16µM
O=C(NC1CCCCC1)c1ccccc1NC(=S)NC(=O)C1CCC1	n	n
COC(=O)c1c(C(=O)OC)c(C)n(Cc2ccco2)c1C	n	n
CC(C)(C)NC(=O)Cc1ccc(S(=O)(=O)N2CCCC2)s1	n	n
CN(CC(=O)NCc1ccccc1Cl)S(=O)(=O)c1ccc2c(c1)c(=O)n(C)c(=O)n2C	n	n
CCn1c(=N)c(C(=O)NCc2ccccc2)cc2c(=O)n3cccc(C)c3nc21	n	n
COC(=O)c1cc2oc(C)cc2n1Cc1c(C)cc(C)cc1C	n	n
C(=N\Nc1nc(-c2ccccc2)cs1)/c1cccnc1	n	n
O=C1c2cccc3c([N+](=O)[O-])ccc(c23)C(=O)N1c1ccccn1	n	n
c1ccc(-c2nccc(-c3ccc(-n4cnc5ccccc54)cc3)n2)cc1	n	15.8µM
O=C(Nc1cccc(F)c1)C1CC(=O)N(c2ccc(Br)cc2)C1 (stereo not drawn)	n	n
CCCCOC(=O)c1cccc(NC(=O)/C=C/c2ccccc2Cl)c1	n	n
Nc1ccc2nc(-c3ccc(Cl)cc3)[nH]c2c1	u	20µM
COc1cccc(/C=C2\SC(=O)N(CCC(=O)NNC(=O)c3ccccc3Cl)C2=O)c1	n	u
Cc1cc(C)cc(-n2c(C)cc(/C=N/NC(=O)c3cccc([N+](=O)[O-])c3C)c2C)c1	n	u
O=C(NNc1nc(-c2ccccc2)cs1)c1ccccc1	n	u
Cc1ccc(Nc2ncc(C(=O)Nc3ccc(F)cc3F)c3ccccc23)cc1Cl	n	n
CCc1ccccc1NC(=O)Cn1nc(C)c2nn(-c3ccc(Cl)cc3)c(C)c2c1=O	n	n
COc1cccc(/C=N/NC(=O)c2cc3cc([N+](=O)[O-])ccc3s2)c1O	3.55µM	10µM
CC(C)(C)C(=O)CSc1nc2c(c(-c3cccs3)c1C#N)CCC2	n	25µM
SMILES	Cruzain inh Det	Cruzain inh noDet
COc1ccc(O)c(/C=N/NC(=O)c2ccc(CSc3nc(C)cc(C)n3)cc2)c1	n	n
CCOC(=O)C(=O)c1csc(NC(=O)COc2ccc(N(C)S(=O)(=O)c3ccc(F)cc3)cc2)n1	n	n
CNC(=S)N/N=C/c1cn(CCOc2ccccc2OC)c2ccccc12	n	31.6µM
CCOC(=O)c1c(C)oc2nc(C)nc(Nc3ccc(C)c(Cl)c3)c12	n	n
Cc1ccc(O)c(C2=Nc3ccccc3N=C(c3ccc([N+](=O)[O-])cc3)C2)c1	n	20µM
COc1ccc(-c2cc(C(F)(F)F)n3nc(C)c(-c4ccccc4)c3n2)cc1OC	n	n
O=C(N/N=C1/C(=O)c2cccc3cccc1c23)c1ccc(Cl)cc1	10µM	n
CC(C)(C)NC(=O)C(Cc1ccccc1)NS(=O)(=O)c1cccc2nsnc12 (stereo not drawn)	n	n
CC(OC(=O)c1c2c(nc3ccccc13)/C(=C\c1ccc3c(c1)OCO3)CCC2)C(=O)Nc1ccc(S(N)(=O)=O)cc1 (stereo not drawn)	n	15.8µM
COc1ccc(-c2nc3c4ccccc4n(CC(=O)Nc4ccc(C(C)C)cc4)c(=O)n3n2)cc1	n	n
Cc1cccc(N2C(=O)CSC23C(=O)N(CC(=O)NCc2ccccc2Cl)c2ccccc23)c1 (stereo not drawn)	n	u
CCOc1cc(CNC(=O)c2cc(-c3ccccc3)n[nH]2)cc(OCC)c1OCC	n	n
CC(C)c1ccc(C2N3CC4([N+](=O)[O-])CN2CC([N+](=O)[O-])(C3)C4(C)C)cc1 (stereo not drawn)	n	10µM
c1cc2cn[nH]c2cc1NC1CCCCCC1	n	n
CCCCCSc1nnc(-c2ccc(Br)cc2)o1	n	n
COc1ccc(-c2noc(CC(=O)N(C)c3ccccc3F)n2)cc1	n	n
COc1cccc(Nc2nnc(-c3cc4ccc(O)cc4oc3=O)s2)c1	n	n
O=C(Cn1c(=O)n(Cc2ccco2)c(=O)c2ccccc21)Nc1cccc(F)c1	n	n
